# A number with no mark means an inactive call. Calls of active or inactive are those of the source. Rule as the data show it: active = log2 fold change growth below about -1.8; inactive = the rest.
# Assay: C. elegans growth inhibition, whole organism, log2 fold change (AID 1259336);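 also: growth scored by imaging after five days at 20 °C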
# Conditions: anthelmintic screen, stronger effect = lower value
row,Structure (SMILES),log2 fold change growth
1,COc1ccccc1OCCCCn1c(C2CC2)nc2ccccc21,0.559
2,Cc1[nH]c2cc(F)cc(F)c2c(=O)c1-c1ccc(Oc2ccc(OC(F)(F)F)cc2)cc1,-0.247
3,C[C@H]1COc2c(N3CCN(C)CC3)c(F)cc3c(=O)c(C(=O)O)cn1c23,0.473
4,O=C(Nc1ccccc1)c1ccc(-c2cc3ccncc3cc2OC2CCNCC2)s1,-0.0844
5,CC(C)n1nc(-c2cc3c(Cl)cccc3[nH]2)c2c(N)ncnc21,-2.56 (active)
6,O=S(=O)(c1ccc(Cl)cc1)N1CCN(C(=S)NCc2ccco2)CC1,-0.203
7,CC(=O)N(CCN(C(=O)c1ccc(F)cc1)c1ccccc1)c1ccccc1,0.382
8,CC(C)[C@H](NC(=O)Cc1cccc2ccccc12)C(=O)Nc1cccc(C#N)c1,0.334
9,C[C@H]1CCCCN1C(=O)NCCc1coc(-c2ccc(F)cc2)n1,0.0232
10,c1ccc(-c2[nH]c3ccccc3c2[C@@H](c2ccccn2)N2CCCC2)cc1,-0.0251
11,N#CCN(CCCCN1CCN(c2ccc(F)cc2)CC1)C(=O)OCc1ccccc1,0.194
12,CCc1c(C)nc(-n2nc(C)cc2NC(=O)c2ccccc2SC)[nH]c1=O,-0.0348
13,CCS(=O)(=O)N(Cc1ccco1)Cc1cc2ccc(C)cc2[nH]c1=O,0.443
14,NC(N)=Nc1ccc(-c2ccc(-c3ccc(N=C(N)N)c(Cl)c3)o2)cc1Cl,-0.555
15,Cc1ccccc1C(=O)N1NC(=Nc2ccccc2)SC1(C)C,-0.306
16,C[C@H](Oc1ccccc1)C(=O)Nc1nc(-c2ccccn2)cs1,-0.519
17,Cc1ccccc1CN1CCC(O)(c2ccc(Cl)c(C(F)(F)F)c2)CC1,0.151
18,COc1ccc(C2=NN(C3CCCCCC3)C(=O)[C@@H]3CC=CC[C@H]23)cc1OCCCCOc1ccc(-c2nn[nH]n2)cc1,-0.0946
19,CN1CCN(c2cc(-c3ccc(F)cc3)nc(-c3ccncc3)n2)CC1,-1.96 (active)

row,Structure (SMILES),log2 fold change growth
1,CS(=O)(=O)c1ccccc1C(=O)N(Cc1ccccc1)c1ccccc1,-0.293
2,CCCCN(CCCC)c1c(C#N)cc(S(=O)(=O)Nc2ccccc2)cc1C#N,-0.631
3,O[C@@H](c1cc(C(F)(F)F)nc2c(C(F)(F)F)cccc12)[C@H]1CCCCN1,-0.189
4,COc1ccc(C2=NCCN2)cc1-c1cn(-c2cccc(C3=NCCN3)c2)nn1,0.077
5,CC(=O)N1CCc2cc3nc(C)cc(C)c3cc21,0.139
6,O=C(Nc1ccnc(-c2cccnc2)n1)c1cc(C(F)(F)F)cc(C(F)(F)F)c1,0.327
7,O=C(Nc1cccnc1)c1c(O)c2cccc3c2n(c1=O)CC3,-4.81 (active)
8,COc1cc(N[C@@H](C)CCCN)c2ncccc2c1,-0.0147
9,O=C(NC1CC1)c1ccc(N2CCC(Cc3ccccc3)CC2)nc1,0.0189
10,O=C(NC1CCCCC1)N1CCN(Cc2ccc3c(c2)OCO3)CC1,-0.153
11,CC(C)[C@@H](C(=O)Nc1ccc(S(=O)(=O)N(C)C)cc1)c1ccc(Cl)cc1,-5.06 (active)
12,COc1cc(C(F)(F)F)nc2ccc(C)c(N)c12,0.198
13,COc1cccc(CC(=O)N2CCC(n3c(C)nc4ccc(F)cc43)CC2)c1,0.116
14,N#Cc1nc(-c2ccccc2)oc1S(=O)(=O)c1ccc(Cl)cc1,0.277
15,C[C@H]1COC2(CCN(c3nc(=O)c4cc(C(F)(F)F)cc([N+](=O)[O-])c4s3)CC2)O1,-0.284
16,O=C(COc1cccc(F)c1)Nc1nc(-c2ccccn2)cs1,-0.223
17,CCOC(=O)c1cc(-c2csc(Nc3c(C)cc(C)cc3C)n2)on1,-0.726
18,O=C(N[C@H](Cc1ccccc1)C(=O)Nc1ccccc1N1CCOCC1)c1cccs1,0.306
19,CC1CC1C(=O)NC1CCN(CC2(c3ccccc3)CCCCC2)CC1 (stereo not drawn),0.347

# — PubChem BioAssay AID1259336 (Sattelle Laboratory, UCL Respiratory, Division of Medicine, …, 2017)
